Drawing on PubChem BioAssay AID360 (National Center for Advancing Translational Sciences (NCATS), 2006), this text covers Potency for 93 compounds.

Structures are written as SMILES. The campaign covered roughly 48,000 compounds. About 550 (1.1%) were called active. Not shown: some 4% with an inconclusive outcome. The sample holds actives, similar compounds and a random draw of the others, so the mix is not that of the screen. A number with no mark means an inactive call. No stated cut-off is given here; in the data, active means potency below about 15 µM; inconclusive means mostly about 16 µM to 33 µM; inactive means weaker than that. Some results are limits rather than exact numbers.
Potency means the concentration at half of the fitted maximal effect.

Chain of Lysosomal acid glucosylceramidase (Homo sapiens) (P04062 whole entry, looked up): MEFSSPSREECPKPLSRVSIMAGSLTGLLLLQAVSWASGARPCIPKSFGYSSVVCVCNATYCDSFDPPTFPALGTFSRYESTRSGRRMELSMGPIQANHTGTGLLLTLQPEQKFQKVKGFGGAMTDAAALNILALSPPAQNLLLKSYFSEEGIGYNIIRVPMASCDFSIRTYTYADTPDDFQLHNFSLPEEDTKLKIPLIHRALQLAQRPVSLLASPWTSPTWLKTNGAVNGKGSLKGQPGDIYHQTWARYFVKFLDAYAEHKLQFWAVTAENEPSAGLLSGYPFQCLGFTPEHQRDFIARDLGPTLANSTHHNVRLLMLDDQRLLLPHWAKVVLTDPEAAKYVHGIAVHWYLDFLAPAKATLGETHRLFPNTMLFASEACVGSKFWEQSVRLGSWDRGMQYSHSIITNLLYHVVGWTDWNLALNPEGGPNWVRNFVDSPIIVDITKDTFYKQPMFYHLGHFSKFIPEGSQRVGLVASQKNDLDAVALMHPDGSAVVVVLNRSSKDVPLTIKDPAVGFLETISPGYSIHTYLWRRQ

The target in the test is Lysosomal acid glucosylceramidase (Homo sapiens) (UniProt P04062). Nature of the test: Glucocerebrosidase.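 Further: the screen sought inhibitors.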 As to conditions: purified enzyme, resorufin glucoside fluorescence (screen aimed at inhibitors), 20 min. In a few lines:
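Wild-type enzyme at 0.2 nM final in 50mM citric acid/KH2PO4, 10mM sodium taurocholate, 0.01% tween-20, pH 5.9, with resorufin beta-D-glucopyranoside at 30 uM final. Compounds titrated, 20 min at RT, red fluorescence read; AC50 from titration.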
`CCOc1ncccc1C(=O)OCc1cn2cc(Cl)ccc2n1`: the Potency was greater than 76.9 µM. With `CCOc1cc(N2CCOCC2)c(OCC)cc1NC(=O)COc1cccc2cccnc12`, the Potency is greater than 76.9 µM. In the case of `CCOc1ccccc1C1C(C(=O)OC)=CN(C)C=C1C(=O)OC`, the Potency is greater than 76.9 µM. The result for `COc1ccc(-c2nnc(SCC(=O)c3ccco3)n2-c2ccccc2)cc1` reads greater than 76.9 µM; that for `Cc1ccc(C)c(NS(=O)(=O)c2cc(Br)cnc2N)c1`, 15.2 µM (active).

Consider `COc1ccc(-c2nc(-c3ccccc3)no2)c(OC)c1`, for which the Potency was greater than 76.9 µM. For the compound `CCOC(=O)c1c(C)[nH]c(C)c1C(=O)CSc1nc(N)cc(N)n1`, the Potency is greater than 76.9 µM.

In the case of `CCOc1ccc(CNC(=O)C2CCC(=O)N2C2CCCC2)cc1OC` (stereo not drawn), the Potency was greater than 76.9 µM.

Turning to `Cc1occc1C(=O)Nc1cccc(Cn2cccn2)c1`, the Potency is greater than 76.9 µM. The result for `CCOC(=O)CSc1nnc(-c2ccco2)n1C` reads greater than 76.9 µM; that for `Cc1cccc(NC(=O)COc2ccccc2C)n1`, greater than 76.9 µM. For the compound `CC(C)c1nc2oc3c(N4CCN(C)CC4)ncnc3c2c2c1CCC2`, the Potency is 8.51 µM (active). To `COc1ccc(S(=O)(=O)N2CCCC2)c(C)c1C` belongs greater than 76.9 µM; to `Cc1ccc(S(=O)(=O)N2CCN(C(=O)CCC(=O)NC3CCCc4ccccc43)CC2)cc1` (stereo not drawn), greater than 76.9 µM; to `O=C(Nc1cccc(NC(=O)N2CCN(c3ccccc3)CC2)c1)N1CCN(c2ccccc2)CC1`, greater than 76.9 µM.

With `CCC(c1nnnn1Cc1ccco1)N(CCc1ccccc1)Cc1cc2ccc(OC)cc2[nH]c1=O` (stereo not drawn), the Potency is 14.2 µM (active).

Consider `CCn1c(SCC(=O)c2ccc(Cl)s2)nnc1-c1cccs1`, for which the Potency was greater than 76.9 µM. To `O=C(Nc1ccon1)c1cccc(Cl)c1` belongs greater than 76.9 µM; to `CCN(CC)S(=O)(=O)N1CCC(C(=O)NC(C)CCc2ccccc2)CC1` (stereo not drawn), greater than 76.9 µM; to `COc1cccc2cc(C(C)N(CCCN3CCOCC3)C(=O)Nc3ccc(Cl)cc3)oc12` (stereo not drawn), 9.17 µM (active). The result for `O=c1ccc2cc(S(=O)(=O)N3CCN(c4ccccc4)CC3)ccc2o1` reads greater than 76.9 µM; that for `CCCC(=O)Nc1ccc(C(=O)NCCCn2ccnc2)cc1`, 6.73 µM (active). The result for `CCn1c2c(c3ccc(OC)cc31)CCCC2=O` reads greater than 76.9 µM.

With `O=S(=O)(c1cccc(-c2nnc(SC(F)F)n2-c2ccccc2)c1)N1CCCCC1`, the Potency is greater than 76.9 µM. The result for `N#CC(C(N)=O)=C1CCC2(CC1)OCCCCO2` reads greater than 76.9 µM; that for `O=C(Nc1ccccc1C(F)(F)F)c1cc(-c2ccc(O)cc2)on1`, 13.4 µM (active). The result for `CC(=O)Nc1ccc(S(=O)(=O)NCCc2ccccc2)cc1` reads greater than 76.9 µM; that for `Cc1noc(C)c1C(=O)NC(C)c1ccc2c(c1)OCO2` (stereo not drawn), greater than 76.9 µM. To `Cc1cc(C)n(-c2nc(SCC(=O)N3CCCC3)c3c4c(sc3n2)CCCC4)n1` belongs greater than 76.9 µM.

Consider `Cc1ccc(F)cc1NC(=O)c1ccc2c(c1)OCO2`, for which the Potency is greater than 76.9 µM. To `O=C(CS(=O)(=O)Cc1ccccc1)NCC1CCCO1` (stereo not drawn) belongs greater than 76.9 µM; to `O=C(O)CCC(=O)N(Cc1ccco1)c1nc(-c2ccccc2)cs1`, greater than 76.9 µM; to `COc1ccc(N2CCN(C(=O)CSc3nnc4ncccn34)CC2)cc1`, greater than 76.9 µM. The result for `Cc1cc(C)cc(N(C(C)C(=O)Nc2c(C)n(C)n(-c3ccccc3)c2=O)S(C)(=O)=O)c1` (stereo not drawn) reads greater than 76.9 µM; that for `COc1ccc(N2CCN(Cc3cc(=O)oc4ccc5ccccc5c34)CC2)cc1`, 5.96 µM (active); that for `CC(C)N(C(=O)Cn1c(SCC(=O)N2CCN(c3ccccc3)CC2)nc2ccccc21)C(C)C`, greater than 76.9 µM. On to `COc1cccc(NC(=O)CN(C)S(=O)(=O)c2ccc(C)cc2)c1`, for which the Potency is greater than 76.9 µM.

On to `Cc1ccc(-c2noc(CN3CCN(Cc4ccccc4)CC3)n2)cc1`, for which the Potency was greater than 76.9 µM. The result for `O=C(Cn1c(-c2ccccn2)nc2ccccc21)NCCN1CCOCC1` reads greater than 76.9 µM. The result for `Cc1cc(Cl)c(S(=O)(=O)NCCC(=O)O)cc1OCC(N)=O` reads greater than 76.9 µM; that for `CCc1nnc(NC(=O)c2ccc(S(=O)(=O)NC3CCCCC3)cc2)s1`, 9.65 µM (active); that for `COc1ccc(CCn2c(-c3ccco3)nc3nc4ccccc4nc32)cc1OC`, greater than 76.9 µM.

For the compound `COc1ccc(C(CNC(=O)c2cccnc2SC)N2CCOCC2)cc1` (stereo not drawn), the Potency was 15 µM (active). With `O=c1[nH]nc(Cc2ccccn2)c2ccccc12`, the Potency is greater than 76.9 µM. `CCOc1ccccc1C(=O)NCCCn1ccnc1`: the Potency was greater than 76.9 µM. The result for `C/C(O)=C\c1nc(=O)c2c(C)cc(C)nc2n1-c1ccccc1` reads greater than 76.9 µM; that for `CC(C)NS(=O)(=O)c1ccc(CCC(=O)N2CCOCC2)cc1`, greater than 76.9 µM; that for `Cc1nc2c(-c3ccccc3)c(C)[nH]n2c(=O)c1Cl`, 5.44 µM (active). Turning to `O=C(NC1CCCCC1)c1ccc2c(=O)n(CC3CCCO3)c(=O)[nH]c2c1` (stereo not drawn), the Potency was 6.37 µM (active). The result for `Cc1ccc(C(C(=O)NCc2ccco2)N(CC2CCCO2)C(=O)Cn2nnc3ccccc32)cc1` (stereo not drawn) reads greater than 76.9 µM; that for `CCN(CC)C(=O)CCC(=O)Nc1ccc(C(=O)OC)cc1`, greater than 76.9 µM.

In the case of `CCOC(=O)C1CCN(C(=O)Cn2cc(C#N)c3ccccc32)CC1`, the Potency was greater than 76.9 µM. To `CCC(=O)Nc1cccc(NC(=O)CSc2nnc(-c3ccc(NS(C)(=O)=O)cc3)n2C)c1` belongs greater than 76.9 µM; to `O=C(CSc1n[nH]c(-c2cccnc2)n1)Nc1ccnc2ccccc12`, greater than 76.9 µM. For the compound `CC(=O)N1CCN(c2ccc(NCc3ccc(C(C)C)cc3)cc2)CC1`, the Potency was 7.71 µM (active). The result for `CC1(C)Oc2ccc(C(=O)N3CCOCC3)cc2N(CC(=O)Nc2ccccc2)C1=O` reads greater than 76.9 µM; that for `CN(Cc1ccccc1)Cc1ccccc1F`, greater than 76.9 µM. Consider `COC(=O)c1ccc2c(=O)n(CC3CCCO3)c(=S)[nH]c2c1` (stereo not drawn), for which the Potency was greater than 76.9 µM.

As to `Cc1cc(C)nc(N2CCN(c3ncnc4c3oc3ccccc34)CC2)n1`, the Potency was greater than 76.9 µM. The result for `O=S(=O)(Nc1ccccc1N1CCOCC1)c1ccc(Cl)s1` reads greater than 76.9 µM. To `COc1c(C)cccc1C(=O)Nc1cc(Cl)ccc1N1CCOCC1` belongs greater than 76.9 µM. In the case of `Cc1ccc(C2(c3ccc(C)cc3)NC(=O)N(Cc3c(C)noc3C)C2=O)cc1`, the Potency was greater than 76.9 µM.

For the compound `CCOc1ccc(NC(=O)Nc2ccc(N(C)C(C)=O)cc2)cc1`, the Potency is greater than 76.9 µM. To `CCCC(=O)Nc1ccc2c(c1)nc1n2CCSC1` belongs greater than 76.9 µM. For the compound `O=C(O)C1CCCN1S(=O)(=O)c1ccc2c(c1)CCC2` (stereo not drawn), the Potency was greater than 76.9 µM. The result for `COC(=O)C(CC(=O)Nc1cc(C)ccc1C)Nc1ccccc1OC` (stereo not drawn) reads greater than 76.9 µM. `CC(=O)N1CSCC1C(=O)O` (stereo not drawn): the Potency is greater than 76.9 µM. To `Cc1ccc(C(C(=O)NC2CCCC2)N(Cc2ccco2)C(=O)CCC(=O)Nc2ccccn2)cc1` (stereo not drawn) belongs greater than 76.9 µM; to `CCNc1nc(N)nc(Oc2ccc(OCC)nn2)n1`, greater than 76.9 µM. On to `CC(Oc1ccc(Cl)cc1)C(=O)Nc1ncccn1` (stereo not drawn), for which the Potency was greater than 76.9 µM. To `Cc1nc2nc(COc3ccccc3)[nH]n2c(=O)c1C` belongs greater than 76.9 µM. To `Cc1cccc2cc(C#N)c(N3CCCC3)nc12` belongs greater than 76.9 µM; to `CCOc1nc(-c2ccc(OC)cc2)ccc1-c1noc(-c2cc(OC)c(OC)c(OC)c2)n1`, 6.96 µM (active); to `Fc1ccc(OCc2nn3c(Cn4nnc5ccccc54)nnc3s2)cc1`, greater than 76.9 µM. To `CCC(CC)c1nnc(NS(=O)(=O)Cc2ccccc2)s1` belongs greater than 76.9 µM. `O=c1c2cc3c(=O)n(CC4CCCO4)c(=O)c3cc2c(=O)n1CC1CCCO1` (stereo not drawn): the Potency was greater than 76.9 µM. The result for `CNC(=O)c1nnn(-c2ccccc2)c1C(=O)NC` reads greater than 76.9 µM.

As to `Cn1c(=O)n(C)c(=O)n(CC(=O)N2CCCCC2)c1=O`, the Potency is greater than 76.9 µM. To `COC(=O)Cc1c(C)c2ccc(OCC(=O)NCc3ccc4c(c3)OCO4)cc2oc1=O` belongs greater than 76.9 µM; to `CC1(C)CC(CCC(=O)Nc2ccccc2Cl)C(=O)O1` (stereo not drawn), greater than 76.9 µM; to `Cc1ccc(S(=O)(=O)N2CCC(C(=O)N[C@@H](C)C(=O)NCc3ccccc3)CC2)cc1`, greater than 76.9 µM. Regarding `CSc1ncccc1C(=O)OCC(=O)N1CCOCC1`, the Potency is greater than 76.9 µM. To `CC1(C)CC(=O)C2=C(C1)NCN(CCCN1CCOCC1)C2` belongs greater than 76.9 µM. Take `Cc1cc(=O)cc(C)[nH]1`: the Potency was greater than 76.9 µM.

For `CCOC(=O)c1sc(N(Cc2ccccc2)C(=O)CN2C(=O)CN(C)C2=O)nc1C`, the Potency is greater than 76.9 µM. To `CC(=O)c1cccc(S(=O)(=O)N2CCC(n3nnc4cc(F)ccc43)CC2)c1` belongs greater than 76.9 µM; to `CCOC(=O)c1sc(NC(=S)n2cc(C)cn2)c(C(=O)OCC)c1C`, greater than 76.9 µM. To `O=C(NCCCN1CCOCC1)c1cc(-c2ccc(Cl)cc2)on1` belongs greater than 76.9 µM.

For `CC(C)[C@H](NC(=O)Nc1ccc(S(N)(=O)=O)cc1)C(=O)O`, the Potency is greater than 76.9 µM. To `O=C(OCc1nnc(-c2ccccc2)o1)c1ccc2c(c1)C(=O)N(CCc1ccccc1)C2=O` belongs greater than 76.9 µM. To `CCC(=O)N(Cc1cc2cc(OC)ccc2[nH]c1=O)c1ccccc1C` belongs greater than 76.9 µM; to `CC(Sc1nncn1C)C(=O)Nc1ccccc1-c1ccccc1` (stereo not drawn), greater than 76.9 µM. To `CCc1nnc(NS(=O)(=O)c2ccc(NS(=O)(=O)c3ccccc3)cc2)s1` belongs greater than 76.9 µM.
